# Assay results from PubChem BioAssay (NCATS).
# Results filed as inconclusive are left out. Active and inactive are the calls of the source. Calls come from the whole dose curve; as a rule, active = well fitted cell-killing curve with a large enough effect; inconclusive = small, poorly fitted or top-dose-only effect; inactive = flat fitted curve, though single readings scatter. Peptide text beside a SMILES is read from it.
# Experiment: Cell Viability - LYMP2-016 (AID 984); note: nearly all actives have a fitted effect of over 55% in size
# Conditions: LYMP2-016 lymphoblastoid cell viability, qHTS; series mostly up to 92.2 µM; activity change, negative = cytotoxicity: at the top concentration
# Description: NIH Chemical Genomics Center [NCGC]
# NIH Molecular Libraries Screening Centers Network [MLSCN]
# National Institutes of Environmental Health Sciences [NIEHS]
# National Toxicology Program [NTP]
# We have developed a 1536-well cell-based assay for quantitative high throughput screening (qHTS) against a number of cell lines to determine in vitro cytotoxicity of small molecules. This particular assay uses a human lymphoblastoid cell line (LYMP2-016) purchased from Coriell Institute for Medical Research.
# NCGC Assay Protocol Summary:
# The CellTiter-Glo luminescent cell viability assay (Promega) is a homogeneous method to measure the number of viable cells in culture. The end point readout of this assay is based on quantitation of intracellular ATP, an indicator of metabolic activity, using the luciferase reaction. Luciferase catalyzes the oxidation of beetle Luciferin to oxyluciferin and light in the presence of ATP. The luminescent signal is proportional to amount of ATP present.
# Using the CellTiter-Glo luminescent cell viability assay, the amount of cellular ATP was measured in the lymphoblastoid cell line with complete culture medium following compound treatment for 24 hours. The assay was performed in opaque white Kalypsys 1536-well plates. In the screen, tetraoctylammonium bromide was used as positive control. Library compounds were measured for their ability to cause acute toxicity in the cell line, as reflected by a decrease in intracellular ATP levels, in a concentration-dependent manner. […] AC50 values were determined from concentration-response data modeled with the standard Hill equation.
# qHTS protocol for CellTiter Glo lymphoblastoid cellular assay
# [Step] [Parameter] [Value] [Description]
# 1. Reagent; 5 uL; 2500 lymphoblastoid cells/well
# 2. Time; 5 hr; 37 C incubation
# 4. Controls; 23 nL; Tetraoctylammonium bromide 6.4pM to 92 uM
# 5. Time; 24 hr; 37 C incubation
# 6. Reagent; 5 uL; CellTiter Glo reagent
# 7. Time; 30 min; Room Temperature
# 8. Detection; Luminescence; Viewlux plate reader
# Keywords: cell viability, cytotoxicity, lymphoblastoid cell line, luminescence, NTPHTS, NTPHTS_NCGC, NIEHS, DSSTox, MLSMR, MLSCN, NIH Roadmap, qHTS, NCGC
# % is set by controls: 0 for no effect and ±100 for the full control effect; potency is the fitted concentration of half-maximal effect.
SMILES,"activity change, negative = cytotoxicity",Potency
CCCCC(CC)COC(=O)C(C#N)=C(c1ccccc1)c1ccccc1 (configuration not stated),-22% (inactive),–
CS(=O)(=O)OCCCCOS(C)(=O)=O,–,inactive
CC(=O)Nc1ccc(O)cc1,-2.2% (inactive),–
COC(=O)[C@H](Cc1ccccc1)NC(=O)[C@@H](N)CC(=O)O (H-Asp-Phe-OMe),-3.66% (inactive),–
NS(=O)(=O)c1cc(C(=O)O)c(NCc2ccco2)cc1Cl,-4.77% (inactive),–
COc1c2occc2cc2ccc(=O)oc12,-12.8% (inactive),–
CCc1nc(N)nc(N)c1-c1ccc(Cl)cc1,-8.4% (inactive),–
Nc1ccc(S(N)(=O)=O)cc1,-1.64% (inactive),–
c1ccc2[nH]c(-c3cscn3)nc2c1,-15.5% (inactive),–
Cc1ccc(C)c(OCCCC(C)(C)C(=O)O)c1,-10.4% (inactive),–
CCCc1cc(=O)[nH]c(=S)[nH]1,-3.17% (inactive),–
CN(C)c1ccc2nc3ccc(=[N+](C)C)cc-3sc2c1,–,3.98 µM (active)
